Among the data in PubChem BioAssay (NCATS) are Potency values, retold here.

Records with an inconclusive call do not appear. Entries that show only a call come without a potency. Calls of active or inactive are those of the source. The call rests on the fitted dose curve; in most records, active means well fitted cell-killing curve with a large enough effect; inconclusive means small, poorly fitted or top-dose-only effect; inactive means flat fitted curve, though single readings scatter.
Potency means the concentration at half of the fitted maximal effect.

This test in a line: Cellular viability qHTS for adrenocortical cancer (ACC) cell line NCI-H295R (AID 1963990). Further: nearly all actives have a fitted effect of over 60% in size. The following applies: CellTiter-Glo ATP luminescence, 48 h; series mostly up to 46.1 µM. Summed up:
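Adrenocortical carcinoma cells, suspended at 300 000 cells/mL in serum-free DMEM plus ITS, rested overnight before pin transfer of compound. After two days' incubation, ATP-dependent luminescence was recorded and curve-fitted.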
As to `CCN(CC)CC(=O)Oc1ccc(NC(C)=O)cc1`, the Potency entry was “inactive”.
On to `COC(=O)c1nc(Cl)c(Cl)nc1N`, for which the Potency was 103 nM (active).
The same measure for `OC[C@@H](O)[C@@H](O)[C@H](O)[C@H](O)CO`: “inactive”; for `CC(=O)N(CC(O)CN(C(C)=O)c1c(I)c(C(=O)NCC(O)CO)c(I)c(C(=O)NCC(O)CO)c1I)c1c(I)c(C(=O)NCC(O)CO)c(I)c(C(=O)NCC(O)CO)c1I` (stereo not given): “inactive”.
As for `O=c1[nH]c(=O)n([C@H]2C[C@H](O)[C@@H](CO)O2)cc1I`, the entry is “inactive”.
The same measure for `CC(C)(C)NC[C@H](O)COc1nsnc1N1CCOCC1`: “inactive”.
Turning to `Clc1ccccc1-c1nc(-c2ccncc2)no1`, the Potency result was “inactive”.
As for `CCCCOCCOC(=O)c1cccnc1`, the entry is “inactive”; as for `NC1CCN(c2cccc(Cl)n2)CC1`, “inactive”; as for `CC(=O)N[C@@H](Cc1ccc(O)cc1)C(=O)O`, “inactive”.
As for `CC(=O)c1ccc(OCC(=O)N2CCCCC2)cc1`, the Potency result is “inactive”.
The same measure for `C=C(C)C(=O)OCC(O)CO` (stereo not given): “inactive”; for `CC(=O)NO`: “inactive”.
The same measure for `CC1(C)OC[C@@H](COC(=O)CCc2ccc(OC[C@@H](O)CNCCNC(=O)N3CCOCC3)cc2)O1`: “inactive”; for `N[C@@H](CCC(=O)N[C@@H](CS)C(=O)NCC(=O)O)C(=O)O`: “inactive”; for `CN=C(N)NC(=O)Nc1c(C)cccc1C`: “inactive”.
The same measure for `COc1cc2nc(-c3cc(F)ccc3O)nc(N[C@@H]3CNC[C@H]3C(C)(C)O)c2cc1OC`: 6310 nM (active).
In the case of `Nc1ncnc2c1ncn2Cc1c(F)cccc1Cl`, the Potency entry is “inactive”.
The same measure for `NCCS`: “inactive”; for `CCN1CCN(Cc2ccc(NC(=O)c3ccc(C)c(NC(=O)c4cncc(-c5cccs5)c4)c3)cc2C(F)(F)F)CC1`: 2510 nM (active).
